Screening data: PubChem, Broad Institute
Only some compounds are listed: those with a hit (about 4% of all), similar ones and a draw of the others.
PAX8 inh HTS = inhibitors of PAX8-driven TPO luciferase reporter, primary screen, RMG-I cells, single concentration; SteadyGlo, 24 h; inhibition, % at 12.6 µM; 360,000 compounds, 1.2% hits; AID 652154, 2013;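 active = mean replicate inhibition at least 60% with every replicate also reaching 60%; inconclusive = only one of the two criteria is met; inactive = mean below 60% and not all replicates reaching 60%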;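 also: luciferase light reporting Pax8 driven TPO promoter activity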
Wnt bcat act = Wnt/beta-catenin pathway activators, primary screen, cell-based, plate reader, single point | Wnt/beta-catenin reporter cell assay, activator | activation, % at 9.35 µM | 300,000 compounds, 1.2% hits | AID 743398, 2014; in the data active = activation above about 30%, passing the limit was not always enough; inconclusive = no clear call, values can overlap the other calls
EWS-Fli inh = EWS/Fli-driven NR0B1 reporter inhibitors, primary screen, A673 cells, NR0B1 luciferase, luminescence, MLPCN library; viability-normalised; inhibition, % at 12.6 µM; 350,000 compounds, 0.67% hits; AID 651661, 2012;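 active = mean inhibition of at least 50% after viability correction, with every replicate also passing that limit; inconclusive = mean reaches 50% but only one of two replicates passes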;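 also: firefly luciferase signal divided by Alamar Blue viability fluorescence both relative to DMSO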
esBAF inh = Bmi1 luciferase reporter increase in mESCs, primary screen, esBAF inhibitor project, mouse ES cells, Bmi1 luciferase knock-in, single point; 24 h; 100% = twice the neutral-well signal; reporter increase, % at 12.5 µM; 350,000 compounds, 2% hits; in the data active = activation above about 40%; inconclusive = no clear call, values can overlap the other calls;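 also: a rise in the Bmi1 reporter signal indicates esBAF inhibition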
MITF TRPM1 inh = inhibitors of MITF-dependent TRPM1 promoter reporter, primary screen, cell-based, SK-MEL-5, single point, luciferase | SK-MEL-5 TRPM1 promoter luciferase, 24 h | inhibition, % at 12.5 µM | 330,000 compounds, 0.83% hits | AID 488899, 2010;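 active = mean inhibition across replicates of 60% or more, whatever share of single replicates reaches that level; inconclusive = some that reach 60%, reason not given; inactive = mean inhibition across replicates below 60%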
MITF TRPM1 HTS = activators of MITF-driven TRPM1 promoter reporter, primary screen, cell-based, SK-MEL-5, luciferase, single point; AID 588334, 2011; activation, % at 12.5 µM; 300,000 compounds, 0.75% hits; SK-MEL-5 TRPM1-promoter luciferase, 24 h; % of positive control, neutral wells = 0;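 active = mean activation of at least 80% with every replicate also reaching 80%; inconclusive = mean reaches 80% but some replicate falls short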
Hits are given with their value; – = inactive; ? = inconclusive; · = no result shown.

SMILES | PAX8 inh HTS | Wnt bcat act | EWS-Fli inh | esBAF inh | MITF TRPM1 inh | MITF TRPM1 HTS
Cc1cc(NC(=O)CCN2C(=O)/C(=C/c3ccccc3Cl)SC2=S)no1 | – | – | – | · | – | –
Cc1nnc(SCC(=O)N(C)CC(=O)Nc2ccc(F)cc2)n1Cc1ccccc1 | – | – | – | · | – | –
CC(C)NC(=O)N[C@@H]1CC[C@H](CCNC(=O)C2CCC2)O[C@H]1CO | – | · | – | – | · | ·
O=C(c1ccccc1)c1c2c(cc3sc4ccccc4[n+]13)-c1cccc3cccc-2c13 | 66 | – | · | · | 86 | –
COc1ccc2c3c(n(C)c2c1)[C@@H](CO)N(C(=O)c1ccccn1)CC31CCN(C(=O)Cc2ccccc2)CC1 | · | · | – | · | · | ·
C[n+]1ccc(/C=C/c2c[nH]c3ccc(F)cc23)cc1 | 70 | – | – | – | – | –
CN(C)c1cccc(C(=O)NC2CCCCCC2)c1 | · | · | · | 44.0 | – | –
Cc1cc(C)c2c(N)c3cccc(C)c3nc2n1 | – | – | – | · | 66 | –
Cc1ccccc1Nc1sc(C(=O)Nc2cccc(Cl)c2)c(N)c1C(N)=O | – | 51.5 | – | · | – | –
Cc1ccnc(NC(=O)c2ccc(Cl)c(S(=O)(=O)N3CCCC3)c2)c1 | – | – | – | · | – | –
Cc1cc(/C=C2\SC(=S)NC2=O)c(C)n1-c1cccc(O)c1 | – | 35.8 | – | · | – | –
CCCN1[C@@H]2Cn3c(ccc(-c4ccc(F)cc4)c3=O)[C@H]1[C@@H](C(=O)NCC)[C@@H]2CO | · | · | – | · | · | ·
CCCN1C[C@H](C)[C@H](OC)CN(C)C(=O)c2cc(NC(=O)C3CC3)ccc2OC[C@@H]1C | – | · | – | – | · | ·
O=C(Nc1ccon1)c1sc2cc(F)ccc2c1Cl | · | · | · | 70.9 | – | ·
C/C(=N\Nc1nc2ccccc2[nH]1)c1ccccn1 | 68 | – | – | – | – | –
CCC(=O)Nc1cc2nn(-c3ccc(OC)cc3)nc2cc1C | · | · | · | – | – | –
O=C(/C=C/c1ccccc1)NCCc1ccccc1 | · | – | – | 89.4 | · | ·
Cn1cnc(CCNC(=O)C[C@@H]2CC[C@@H]3[C@H](COC[C@H](O)CN3C(=O)C3CC3)O2)c1 | – | · | – | – | · | ·
C[C@@H]1CN([C@H](C)CO)C(=O)c2cc(NC(=O)CCCCCC(=O)Nc3ccccc3N)ccc2O[C@@H]1CN(C)Cc1ccc(Oc2ccccc2)cc1 | 71 | · | · | · | · | ·
CO[C@@H]1CN(C)C(=O)c2ccc(NS(=O)(=O)c3ccccc3)cc2OC[C@@H](C)N(Cc2cccnc2)C[C@@H]1C | – | · | – | – | · | ·
Cc1noc(C)c1NC(=O)N(C)C[C@H]1OCCCC[C@@H](C)Oc2ccc(NS(=O)(=O)c3ccc(Cl)cc3)cc2C(=O)N([C@H](C)CO)C[C@H]1C | – | · | – | – | · | ·
O=C(COC(=O)c1c2c(nc3ccccc13)CCN(Cc1ccccc1)C2)Nc1c(F)cccc1F | 73 | · | · | · | – | –
O=C(NNC(=O)c1ccccc1OCc1ccccc1)c1ccccc1O | – | – | · | – | – | –
CCC(=O)N1CCN(c2ccc(-n3c(=O)ccc4cnc5ccc(-c6cnc7ccccc7c6)cc5c43)cc2C(F)(F)F)CC1 | 71.0 | – | – | · | · | ·
CCc1ccc(NC(=S)NC(=O)CC(C)C)cc1 | – | 61 | – | · | – | –
SMILES | PAX8 inh HTS | Wnt bcat act | EWS-Fli inh | esBAF inh | MITF TRPM1 inh | MITF TRPM1 HTS
O=C(/C=C/c1c(Cl)cccc1Cl)Nc1ccncc1 | – | – | · | 44 | – | 88
COc1ccc2c(c1)c1ccc3c(c1n2C)C(=O)C=CC3=O | – | – | 60 | – | 92 | –
CC(=O)Nc1ccc(-c2ccnc3c2CC(C(=O)NCc2ccccc2)O3)cc1 (stereo unspecified) | 92 | – | 51 | – | · | ·
Cc1cccc(C(=O)NC2CCCCCCC2)c1 | – | – | – | 64.6 | – | –
O=C(N/N=C/c1cccnc1)c1cc(-c2ccc(Cl)cc2)nc2ccccc12 | – | – | – | – | – | –
C[C@H](CO)N1C[C@H](C)[C@@H](CN(C)S(=O)(=O)c2ccc(Cl)cc2)OCCCC[C@H](C)Oc2ccc(NS(=O)(=O)c3cccs3)cc2C1=O | 80 | · | – | – | · | ·
CC(=O)Nc1ccc(C(=O)COC(=O)c2cccs2)c(F)c1 | – | 57 | – | 68 | – | 127
O=C(Nc1ccc(F)cc1)N1CCCCN2[C@H](CO)[C@H](c3ccc(-c4ccccc4F)cc3)[C@H]2C1 | 64 | · | – | · | · | ·
O=C(OCc1ccccn1)c1ccc(COc2ccc3ccccc3c2)o1 | – | – | – | 53.3 | – | –
FC(F)(F)c1ccccc1/C=N/Nc1ccccn1 | – | – | – | · | – | –
C[C@H]1CN([C@@H](C)CO)C(=O)c2cccc(NC(=O)c3cnccn3)c2O[C@H]1CN(C)Cc1ccc2c(c1)OCO2 | – | · | – | – | · | ·
Cc1cc(Sc2ccc([N+](=O)[O-])cn2)ccc1Br | – | – | – | · | – | –
CC(C)(C)c1ccc(C(=O)N/N=C/c2ccccn2)cc1 | – | – | – | – | – | –
CCc1ccc(Nc2n[n+](-c3ccccc3)c(-c3c(Cl)cccc3Cl)s2)cc1 | 101 | – | – | – | – | –
Cc1ccc(/C=C/C(=O)Nc2cc(C)on2)cc1 | – | 34.8 | · | – | – | –
COc1ccc(-n2c(-c3ccc(Br)cc3)c[n+]3c2SC(C)C3)cc1 (stereo unspecified) | 74 | – | – | · | – | –
COCC(=O)N1CC2(C1)[C@@H](c1ccccc1)[C@@H](CO)N2Cc1ccccc1OC | – | · | – | · | · | ·
C[C@@H]1CN([C@@H](C)CO)C(=O)Cc2cc(NS(=O)(=O)c3ccccc3)ccc2O[C@@H]1CN(C)Cc1ccc2c(c1)OCO2 | – | · | – | – | · | ·
CSc1ccccc1OCc1cc(C(=O)N(C)Cc2nonc2C)no1 | – | – | – | 65 | – | 150
Cc1cc(C)c(S(=O)(=O)c2ccc(Cl)cc2)c(Cl)n1 | – | – | – | · | – | –
CN(Cc1ccccc1)C1=CC(=[N+]2CCCCC2)CC(C)(C)C1 | 74.3 | – | – | – | 77.1 | –
C[C@@H]1CCCCO[C@@H](CN(C)C(=O)Nc2ccc(F)cc2)[C@H](C)CN([C@@H](C)CO)C(=O)c2cc(NC(=O)Nc3ccc(C(F)(F)F)cc3)ccc2O1 | 78 | · | – | – | · | ·
